# Results taken from the supplement of paper PMC11732987, “Enantioselective OTUD7B fragment discovery through chemoproteomics screening and high-throughput optimisation” (Communications Chemistry, 2025).
# A number with no mark means an inactive call.
# Tests used:
# Assay in all cases: log2 ratio of Biotin-Ahx-Ub-VS probe labelling (fragment/DMSO); higher = less target engagement (more negative = stronger competition), active = hit call of the paper (q ≤ 0.05, log2 ratio ≤ -1)
# Details in all cases: compound concentration: 200 uM; treatment time: 3 h
# USP19 = target: T1, USP19 (UniProt O94966)
# T1 sequence (whole entry): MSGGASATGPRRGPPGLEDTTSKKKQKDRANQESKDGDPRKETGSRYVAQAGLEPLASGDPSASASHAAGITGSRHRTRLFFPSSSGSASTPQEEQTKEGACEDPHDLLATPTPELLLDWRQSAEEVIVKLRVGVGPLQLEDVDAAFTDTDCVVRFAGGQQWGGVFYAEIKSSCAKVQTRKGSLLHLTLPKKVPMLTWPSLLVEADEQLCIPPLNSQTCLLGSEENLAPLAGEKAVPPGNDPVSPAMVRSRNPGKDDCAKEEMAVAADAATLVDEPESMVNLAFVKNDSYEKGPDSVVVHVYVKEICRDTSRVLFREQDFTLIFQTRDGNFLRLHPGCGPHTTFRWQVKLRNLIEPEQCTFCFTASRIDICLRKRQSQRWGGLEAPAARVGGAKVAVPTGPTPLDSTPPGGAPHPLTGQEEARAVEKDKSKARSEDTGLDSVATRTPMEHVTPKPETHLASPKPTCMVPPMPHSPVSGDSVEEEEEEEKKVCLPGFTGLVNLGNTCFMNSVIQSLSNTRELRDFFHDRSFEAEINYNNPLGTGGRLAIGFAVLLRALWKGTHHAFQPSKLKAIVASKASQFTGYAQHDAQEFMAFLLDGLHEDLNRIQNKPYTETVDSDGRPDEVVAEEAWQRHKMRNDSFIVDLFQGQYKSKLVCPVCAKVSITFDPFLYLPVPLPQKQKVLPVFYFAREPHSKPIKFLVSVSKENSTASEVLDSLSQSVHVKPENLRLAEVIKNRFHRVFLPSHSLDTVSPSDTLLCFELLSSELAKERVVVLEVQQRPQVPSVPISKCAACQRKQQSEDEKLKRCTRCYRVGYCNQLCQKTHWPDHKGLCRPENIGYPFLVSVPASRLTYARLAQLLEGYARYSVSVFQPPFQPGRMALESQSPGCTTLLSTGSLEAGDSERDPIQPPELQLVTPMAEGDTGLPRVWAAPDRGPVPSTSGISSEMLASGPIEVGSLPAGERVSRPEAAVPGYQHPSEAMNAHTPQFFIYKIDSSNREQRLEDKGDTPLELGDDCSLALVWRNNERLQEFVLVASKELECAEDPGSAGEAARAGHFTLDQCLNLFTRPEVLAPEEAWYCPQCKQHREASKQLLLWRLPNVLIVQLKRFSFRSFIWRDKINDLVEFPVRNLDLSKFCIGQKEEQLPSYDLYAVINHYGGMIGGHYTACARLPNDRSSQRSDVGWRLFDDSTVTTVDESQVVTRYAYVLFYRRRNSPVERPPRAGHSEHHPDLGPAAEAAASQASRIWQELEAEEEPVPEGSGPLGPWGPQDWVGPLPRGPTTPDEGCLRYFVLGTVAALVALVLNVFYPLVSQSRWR
# Procedure, shortened: (§1)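 Triplicate samples of HEK293T lysate, 495 µg each, received fragment at 200 µM or vehicle for 3 h, followed by Biotin-Ahx-Ub-VS (0.5 µM final) for 1 h. After NeutrAvidin enrichment of labelled DUBs and LysC/trypsin digestion, peptides were run by diaPASEF LC-MS/MS. The values are average log2 fragment/vehicle ratios from global-median-normalised Spectronaut label-free quantities, tested by unpaired t-test on proteins having ≥2 unique peptides.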
# USP22 = target: T2, USP22 (UniProt Q9UPT9)
# T2 sequence (whole entry): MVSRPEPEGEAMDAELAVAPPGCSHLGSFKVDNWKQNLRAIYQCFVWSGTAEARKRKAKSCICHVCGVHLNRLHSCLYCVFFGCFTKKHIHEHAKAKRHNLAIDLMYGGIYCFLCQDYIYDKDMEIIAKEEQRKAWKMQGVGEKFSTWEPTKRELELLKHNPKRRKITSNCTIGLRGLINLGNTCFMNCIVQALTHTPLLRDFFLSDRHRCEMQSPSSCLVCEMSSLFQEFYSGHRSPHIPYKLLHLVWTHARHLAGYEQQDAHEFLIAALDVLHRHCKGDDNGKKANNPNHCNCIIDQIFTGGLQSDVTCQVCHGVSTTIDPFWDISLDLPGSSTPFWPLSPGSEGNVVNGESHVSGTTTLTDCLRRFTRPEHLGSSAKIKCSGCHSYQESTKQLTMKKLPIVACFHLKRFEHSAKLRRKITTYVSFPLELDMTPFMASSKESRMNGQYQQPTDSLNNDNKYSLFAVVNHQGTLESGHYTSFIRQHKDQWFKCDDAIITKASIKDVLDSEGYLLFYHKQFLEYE
# Procedure, shortened: as §1
# USP24 = USP24 (UniProt Q9UPU5)
# Chain of USP24 (Q9UPU5 whole entry): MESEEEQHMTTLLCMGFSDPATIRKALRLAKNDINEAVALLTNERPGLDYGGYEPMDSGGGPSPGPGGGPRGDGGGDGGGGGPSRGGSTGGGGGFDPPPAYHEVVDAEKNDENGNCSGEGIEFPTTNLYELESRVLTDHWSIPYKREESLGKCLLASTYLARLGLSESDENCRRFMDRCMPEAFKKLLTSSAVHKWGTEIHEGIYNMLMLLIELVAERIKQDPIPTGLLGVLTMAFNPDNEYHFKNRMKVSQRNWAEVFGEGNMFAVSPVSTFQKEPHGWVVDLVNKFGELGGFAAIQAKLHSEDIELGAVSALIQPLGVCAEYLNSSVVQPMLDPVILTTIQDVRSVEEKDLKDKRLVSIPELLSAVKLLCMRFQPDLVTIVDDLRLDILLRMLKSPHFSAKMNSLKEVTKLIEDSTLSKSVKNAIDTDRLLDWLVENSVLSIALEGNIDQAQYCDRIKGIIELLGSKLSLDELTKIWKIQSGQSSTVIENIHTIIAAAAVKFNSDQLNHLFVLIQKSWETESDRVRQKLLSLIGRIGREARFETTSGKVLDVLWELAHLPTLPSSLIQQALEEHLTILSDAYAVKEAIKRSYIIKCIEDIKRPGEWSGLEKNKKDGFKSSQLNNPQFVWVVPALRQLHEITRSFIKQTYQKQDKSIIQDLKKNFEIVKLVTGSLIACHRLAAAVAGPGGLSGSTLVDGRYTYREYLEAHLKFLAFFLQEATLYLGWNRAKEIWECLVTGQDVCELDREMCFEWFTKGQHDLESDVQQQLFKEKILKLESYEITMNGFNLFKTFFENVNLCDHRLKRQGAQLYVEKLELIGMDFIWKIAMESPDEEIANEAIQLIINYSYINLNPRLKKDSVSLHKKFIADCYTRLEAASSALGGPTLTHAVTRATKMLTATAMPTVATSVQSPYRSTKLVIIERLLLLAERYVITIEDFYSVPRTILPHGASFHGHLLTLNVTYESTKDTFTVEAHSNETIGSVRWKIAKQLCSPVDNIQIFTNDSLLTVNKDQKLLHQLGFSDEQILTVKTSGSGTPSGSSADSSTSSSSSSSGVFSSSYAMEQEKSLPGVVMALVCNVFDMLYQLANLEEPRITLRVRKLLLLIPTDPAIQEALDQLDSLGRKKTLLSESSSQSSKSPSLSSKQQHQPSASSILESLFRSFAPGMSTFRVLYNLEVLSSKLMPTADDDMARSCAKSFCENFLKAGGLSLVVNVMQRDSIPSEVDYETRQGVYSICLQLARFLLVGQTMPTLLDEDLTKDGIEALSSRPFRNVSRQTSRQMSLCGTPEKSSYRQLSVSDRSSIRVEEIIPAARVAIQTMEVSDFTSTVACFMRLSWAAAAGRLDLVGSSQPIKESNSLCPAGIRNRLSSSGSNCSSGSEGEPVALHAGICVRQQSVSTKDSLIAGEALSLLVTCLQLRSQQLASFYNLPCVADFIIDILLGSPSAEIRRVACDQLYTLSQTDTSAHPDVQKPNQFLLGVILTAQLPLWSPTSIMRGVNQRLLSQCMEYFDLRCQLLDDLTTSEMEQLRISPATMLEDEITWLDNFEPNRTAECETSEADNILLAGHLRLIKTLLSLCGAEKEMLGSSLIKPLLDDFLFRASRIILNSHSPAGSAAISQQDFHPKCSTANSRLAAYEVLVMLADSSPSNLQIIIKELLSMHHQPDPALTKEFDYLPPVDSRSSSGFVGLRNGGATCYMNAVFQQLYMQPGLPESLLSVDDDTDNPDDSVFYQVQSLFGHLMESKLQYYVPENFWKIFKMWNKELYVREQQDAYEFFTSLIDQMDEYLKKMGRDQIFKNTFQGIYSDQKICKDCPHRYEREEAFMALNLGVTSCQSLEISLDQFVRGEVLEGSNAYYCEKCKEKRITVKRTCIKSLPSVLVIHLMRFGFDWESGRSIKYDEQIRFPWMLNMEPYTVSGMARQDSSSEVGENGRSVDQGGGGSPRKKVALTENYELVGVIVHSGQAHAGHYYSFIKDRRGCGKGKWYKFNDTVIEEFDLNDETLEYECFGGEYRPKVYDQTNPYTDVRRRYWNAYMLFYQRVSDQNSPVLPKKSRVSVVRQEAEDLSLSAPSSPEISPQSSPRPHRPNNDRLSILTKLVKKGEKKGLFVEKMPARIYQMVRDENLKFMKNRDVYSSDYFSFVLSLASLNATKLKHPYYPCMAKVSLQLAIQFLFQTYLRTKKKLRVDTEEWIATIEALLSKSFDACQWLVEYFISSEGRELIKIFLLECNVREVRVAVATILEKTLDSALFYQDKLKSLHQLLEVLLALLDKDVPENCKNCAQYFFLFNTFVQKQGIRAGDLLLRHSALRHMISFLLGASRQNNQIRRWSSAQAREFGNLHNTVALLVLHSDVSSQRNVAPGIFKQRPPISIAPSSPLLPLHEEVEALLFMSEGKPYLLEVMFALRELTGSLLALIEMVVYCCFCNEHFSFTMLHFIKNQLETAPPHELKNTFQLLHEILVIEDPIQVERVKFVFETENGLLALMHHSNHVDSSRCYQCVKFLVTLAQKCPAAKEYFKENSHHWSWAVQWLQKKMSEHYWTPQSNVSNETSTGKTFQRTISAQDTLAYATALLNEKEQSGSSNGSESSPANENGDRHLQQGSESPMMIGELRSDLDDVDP
# Procedure, shortened: as §1
# USP25 = target: T3, USP25 (UniProt Q9UHP3)
# T3 sequence (whole entry): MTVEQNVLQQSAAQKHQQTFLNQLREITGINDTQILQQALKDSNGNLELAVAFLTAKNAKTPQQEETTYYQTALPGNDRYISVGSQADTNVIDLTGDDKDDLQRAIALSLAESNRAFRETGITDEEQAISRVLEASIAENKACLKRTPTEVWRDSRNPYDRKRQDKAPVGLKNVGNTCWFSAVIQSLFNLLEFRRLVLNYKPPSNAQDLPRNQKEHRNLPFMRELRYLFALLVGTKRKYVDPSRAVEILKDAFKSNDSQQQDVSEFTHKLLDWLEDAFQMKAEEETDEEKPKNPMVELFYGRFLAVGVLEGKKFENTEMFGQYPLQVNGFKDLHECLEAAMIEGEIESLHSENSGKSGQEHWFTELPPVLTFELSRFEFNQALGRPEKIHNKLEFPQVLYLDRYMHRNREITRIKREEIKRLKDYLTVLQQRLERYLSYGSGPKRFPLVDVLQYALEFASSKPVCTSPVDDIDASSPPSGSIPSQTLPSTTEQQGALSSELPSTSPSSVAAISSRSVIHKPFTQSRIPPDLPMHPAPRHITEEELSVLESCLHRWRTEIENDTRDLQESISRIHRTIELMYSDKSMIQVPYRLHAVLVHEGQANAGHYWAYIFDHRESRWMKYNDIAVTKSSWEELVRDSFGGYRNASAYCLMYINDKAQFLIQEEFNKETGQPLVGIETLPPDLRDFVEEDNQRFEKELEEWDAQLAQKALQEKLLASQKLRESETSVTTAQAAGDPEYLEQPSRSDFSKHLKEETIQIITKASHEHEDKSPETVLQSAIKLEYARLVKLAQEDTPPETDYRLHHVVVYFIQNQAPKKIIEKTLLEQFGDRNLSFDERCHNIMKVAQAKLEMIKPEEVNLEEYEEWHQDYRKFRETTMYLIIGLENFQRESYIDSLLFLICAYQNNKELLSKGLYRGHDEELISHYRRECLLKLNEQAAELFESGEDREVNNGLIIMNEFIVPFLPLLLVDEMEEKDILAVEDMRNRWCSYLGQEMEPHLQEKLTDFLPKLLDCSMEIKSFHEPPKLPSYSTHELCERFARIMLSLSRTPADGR
# Procedure, shortened: as §1
# USP28 = target: T4, USP28 (UniProt Q96RU2)
# T4 sequence (whole entry): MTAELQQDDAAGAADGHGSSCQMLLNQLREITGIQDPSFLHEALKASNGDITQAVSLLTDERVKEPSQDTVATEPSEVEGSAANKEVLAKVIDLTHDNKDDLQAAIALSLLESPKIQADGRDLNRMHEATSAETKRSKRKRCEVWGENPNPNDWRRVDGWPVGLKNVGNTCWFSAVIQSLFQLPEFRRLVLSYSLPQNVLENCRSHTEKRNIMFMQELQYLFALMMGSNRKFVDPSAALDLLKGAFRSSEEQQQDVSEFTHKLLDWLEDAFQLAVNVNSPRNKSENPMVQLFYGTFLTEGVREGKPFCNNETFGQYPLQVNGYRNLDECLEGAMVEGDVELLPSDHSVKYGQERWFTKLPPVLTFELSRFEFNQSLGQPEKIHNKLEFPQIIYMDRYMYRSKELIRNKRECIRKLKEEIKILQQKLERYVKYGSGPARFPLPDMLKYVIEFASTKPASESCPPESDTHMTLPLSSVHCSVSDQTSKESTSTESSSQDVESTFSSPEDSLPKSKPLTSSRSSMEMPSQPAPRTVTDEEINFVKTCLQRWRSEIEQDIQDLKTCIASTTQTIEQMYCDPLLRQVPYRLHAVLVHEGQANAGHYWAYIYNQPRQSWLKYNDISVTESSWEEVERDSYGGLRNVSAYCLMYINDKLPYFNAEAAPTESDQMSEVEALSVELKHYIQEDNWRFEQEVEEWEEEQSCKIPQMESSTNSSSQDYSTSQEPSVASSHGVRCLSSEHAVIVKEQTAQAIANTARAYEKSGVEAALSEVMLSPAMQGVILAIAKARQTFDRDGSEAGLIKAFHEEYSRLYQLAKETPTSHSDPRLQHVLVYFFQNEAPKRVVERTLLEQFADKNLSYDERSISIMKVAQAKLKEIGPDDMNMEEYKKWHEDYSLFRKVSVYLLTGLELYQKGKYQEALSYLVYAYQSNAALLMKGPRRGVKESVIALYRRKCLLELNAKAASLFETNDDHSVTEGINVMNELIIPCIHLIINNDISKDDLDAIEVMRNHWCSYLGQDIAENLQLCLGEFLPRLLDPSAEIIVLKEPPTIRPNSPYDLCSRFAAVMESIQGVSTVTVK
# Procedure, shortened: as §1
smiles,measurement,setting,value
O=C(CCl)Nc1ccc(N2CCCC2=O)cc1,log2 ratio of Biotin-Ahx-Ub-VS probe labelling,USP19,-0.0288
same,log2 ratio of Biotin-Ahx-Ub-VS probe labelling,USP22,0.36
same,log2 ratio of Biotin-Ahx-Ub-VS probe labelling,USP24,-0.284
same,log2 ratio of Biotin-Ahx-Ub-VS probe labelling,USP25,-1.8 (active)
same,log2 ratio of Biotin-Ahx-Ub-VS probe labelling,USP28,-1.25 (active)
